# Experimental data as given in the supplement of paper PMC8728848.
# Many of the other results were omitted from the sample, so the strongest signals are more common in it than they were.
# B1: PX14343G-pdi-535-24-535 (Parabacteroides distasonis) (protein)
# chain: LDTVPKDQLAPSTTWQTEADAKGFIVGCYKDLLDGNTLLYLDCGSDIGYNNFPWEGFRPWGDGSLSSSNPGQILYDYKSIRKANTFLENVDKVTFSSDAVKANYVAQAKAIRAYKYFLMNWWYGGVPIISSYSSADEAKVERNTEQEVRDYIAKDLDEALAGIAEAPEARGYIAKGAVLAIKMREALYYGDWQKAKDAAKAIIDLKQYELDPDYTNLFKVSGVDSKEIILADQNIETLDGLGTIGQMYNNVDQGWSSIVPTQNLVDMYEMSDGLTKEESKTYDAKHPFANRDPRMAMTILYPGRDWRGDVLNTLDEKLQDGTVNKNFPTYTDNASKSALTWAKYLDPMDQYGDVWSSGACPIVFRYAEVLLTYAEAANELSGPSDEIYGYLNQIRQRVGMGEVDKAKYGTKDKLRELIRRERTVELAGEGLRRADIVRWQEDGKMLAEKVMNGDLLRVTGTINYGESEPTKRAEITGTAVIETRQFSSRNRYLPIPQTSMDKNPNLKQNPGY
# How the values were obtained:
# Assay in all cases: glycan array binding signal (z-score within array); higher = stronger binding
# Settings in all cases: glycan notation: IUPAC condensed, linker removed
# [1] = target: Fuc(a1-2)Gal(b1-3)GalNAc
# How it was run: (§1)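 Glycan array binding is given as a within-array Z-score, which can be read as non-binding when negative. The arrays, 3228 of them, came from the Consortium for Functional Glycomics database and were retained only where the protein sequence was available. Z-scores were averaged across arrays of the same protein sequence at different concentrations or buffers and across linkers.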
# [2] = target: Fuc(a1-2)Gal(b1-3)GalNAc(b1-4)[Neu5Ac(a2-3)]Gal(b1-4)Glc
# How it was run: as §1
# [3] = target: Fuc(a1-2)Gal(b1-4)Glc
# How it was run: as §1
# [4] = target: Fuc(a1-2)Gal(b1-4)[Fuc(a1-3)]GlcNAc(b1-3)Gal(b1-4)[Fuc(a1-3)]GlcNAc(b1-3)Gal(b1-4)[Fuc(a1-3)]GlcNAc
# How it was run: as §1
# [5] = target: Fuc(a1-2)Gal6S(b1-3)GlcNAc6S
# How it was run: as §1
# [6] = target: Fuc(a1-2)[Gal(a1-3)]Gal(b1-3)GlcNAc
# How it was run: as §1
# [7] = target: Fuc(a1-2)[Gal(a1-3)]Gal(b1-3)GlcNAc(b1-2)Man(a1-3)[Fuc(a1-2)[Gal(a1-3)]Gal(b1-3)GlcNAc(b1-2)Man(a1-6)]Man(b1-4)GlcNAc(b1-4)[Fuc(a1-6)]GlcNAc
# How it was run: as §1
# [8] = target: Fuc(a1-2)[Gal(a1-3)]Gal(b1-4)GlcNAc(b1-2)Man(a1-3)[Fuc(a1-2)[Gal(a1-3)]Gal(b1-4)GlcNAc(b1-2)Man(a1-6)]Man(b1-4)GlcNAc(b1-4)GlcNAc
# How it was run: as §1
# [9] = target: Fuc(a1-2)[GalNAc(a1-3)]Gal(b1-3)GlcNAc(b1-2)Man(a1-3)[Fuc(a1-2)[GalNAc(a1-3)]Gal(b1-3)GlcNAc(b1-2)Man(a1-6)]Man(b1-4)GlcNAc(b1-4)[Fuc(a1-6)]GlcNAc
# How it was run: as §1
# [10] = target: Fuc(a1-2)[GalNAc(a1-3)]Gal(b1-3)GlcNAc(b1-6)GalNAc
# How it was run: as §1
# [11] = target: Gal(a1-3)[Gal(a1-4)]Gal(b1-4)GlcNAc
# How it was run: as §1
# [12] = target: Gal(a1-4)Gal(b1-3)GlcNAc(b1-2)Man(a1-3)[Gal(a1-4)Gal(b1-3)GlcNAc(b1-2)Man(a1-6)]Man(b1-4)GlcNAc(b1-4)GlcNAc
# How it was run: as §1
# [13] = target: Gal(b1-3)Gal(b1-4)GlcNAc
# How it was run: as §1
# [14] = target: Gal(b1-3)GlcNAc(b1-2)Man(a1-3)[Gal(b1-3)GlcNAc(b1-2)Man(a1-6)]Man(b1-4)GlcNAc(b1-4)GlcNAc
# How it was run: as §1
# [15] = target: Gal(b1-3)GlcNAc(b1-3)Gal(b1-4)[Fuc(a1-3)]GlcNAc
# How it was run: as §1
# [16] = target: Gal(b1-3)GlcNAc(b1-6)[Gal(b1-3)]GalNAc
# How it was run: as §1
# [17] = target: Gal(b1-4)GlcNAc(b1-2)Man(a1-3)[Gal(b1-4)GlcNAc(b1-2)Man(a1-6)]Man(b1-4)GlcNAc(b1-4)[Fuc(a1-6)]GlcNAc
# How it was run: as §1
# [18] = target: Gal(b1-4)GlcNAc(b1-2)Man(a1-3)[Gal(b1-4)GlcNAc(b1-2)Man(a1-6)][Gal(b1-4)GlcNAc(b1-4)]Man(b1-4)GlcNAc(b1-4)[Fuc(a1-6)]GlcNAc
# How it was run: as §1
# [19] = target: Gal(b1-4)GlcNAc(b1-2)Man(a1-3)[Gal(b1-4)GlcNAc(b1-2)Man(a1-6)][GlcNAc(b1-4)]Man(b1-4)GlcNAc(b1-4)[Fuc(a1-6)]GlcNAc
# How it was run: as §1
# [20] = target: Gal(b1-4)GlcNAc(b1-3)Gal(b1-4)GlcNAc(b1-2)Man(a1-3)[Gal(b1-4)GlcNAc(b1-3)Gal(b1-4)GlcNAc(b1-2)Man(a1-6)]Man(b1-4)GlcNAc(b1-4)[Fuc(a1-6)]GlcNAc
# How it was run: as §1
# [21] = target: Gal(b1-4)GlcNAc(b1-3)Gal(b1-4)GlcNAc(b1-3)Gal(b1-4)GlcNAc(b1-2)Man(a1-3)[Gal(b1-4)GlcNAc(b1-3)Gal(b1-4)GlcNAc(b1-3)Gal(b1-4)GlcNAc(b1-2)Man(a1-6)]Man(b1-4)GlcNAc(b1-4)GlcNAc
# How it was run: as §1
# [22] = target: Gal(b1-4)GlcNAc(b1-3)Gal(b1-4)GlcNAc(b1-3)Gal(b1-4)GlcNAc(b1-2)[Gal(b1-4)GlcNAc(b1-3)Gal(b1-4)GlcNAc(b1-3)Gal(b1-4)GlcNAc(b1-6)]Man(a1-6)[Gal(b1-4)GlcNAc(b1-3)Gal(b1-4)GlcNAc(b1-3)Gal(b1-4)GlcNAc(b1-2)Man(a1-3)]Man(b1-4)GlcNAc(b1-4)[Fuc(a1-6)]GlcNAc
# How it was run: as §1
# [23] = target: Gal(b1-4)GlcNAc(b1-3)Gal(b1-4)GlcNAc(b1-3)Gal(b1-4)GlcNAc(b1-3)Gal(b1-4)GlcNAc(b1-2)Man(a1-3)[Gal(b1-4)GlcNAc(b1-3)Gal(b1-4)GlcNAc(b1-3)Gal(b1-4)GlcNAc(b1-3)Gal(b1-4)GlcNAc(b1-2)Man(a1-6)]Man(b1-4)GlcNAc(b1-4)GlcNAc
# How it was run: as §1
# [24] = target: Gal(b1-4)GlcNAc(b1-3)Gal(b1-4)GlcNAc(b1-3)Gal(b1-4)GlcNAc(b1-3)Gal(b1-4)GlcNAc(b1-3)Gal(b1-4)GlcNAc(b1-2)Man(a1-3)[Gal(b1-4)GlcNAc(b1-3)Gal(b1-4)GlcNAc(b1-3)Gal(b1-4)GlcNAc(b1-3)Gal(b1-4)GlcNAc(b1-3)Gal(b1-4)GlcNAc(b1-2)Man(a1-6)]Man(b1-4)GlcNAc(b1-4)GlcNAc
# How it was run: as §1
# [25] = target: Gal3S(b1-4)[Fuc(a1-3)]GlcNAc6S
# How it was run: as §1
# [26] = target: Gal3S6S(b1-4)GlcNAc
# How it was run: as §1
# [27] = target: Glc(a1-6)Glc(a1-6)Glc(a1-6)Glc
# How it was run: as §1
binder,measurement,setting,value
B1,glycan array binding signal (z-score),[1],-1.05
same,glycan array binding signal (z-score),[2],-0.439
same,glycan array binding signal (z-score),[3],-0.597
same,glycan array binding signal (z-score),[4],-0.34
same,glycan array binding signal (z-score),[5],0.336
same,glycan array binding signal (z-score),[6],0.064
same,glycan array binding signal (z-score),[7],-0.242
same,glycan array binding signal (z-score),[8],2.43
same,glycan array binding signal (z-score),[9],-1.2
same,glycan array binding signal (z-score),[10],-0.366
same,glycan array binding signal (z-score),[11],2.67
same,glycan array binding signal (z-score),[12],-0.566
same,glycan array binding signal (z-score),[13],0.673
same,glycan array binding signal (z-score),[14],0.51
same,glycan array binding signal (z-score),[15],-0.53
same,glycan array binding signal (z-score),[16],0.402
same,glycan array binding signal (z-score),[17],-0.363
same,glycan array binding signal (z-score),[18],-0.426
same,glycan array binding signal (z-score),[19],-0.515
same,glycan array binding signal (z-score),[20],2.06
same,glycan array binding signal (z-score),[21],1.65
same,glycan array binding signal (z-score),[22],3.07
same,glycan array binding signal (z-score),[23],0.004
same,glycan array binding signal (z-score),[24],2.76
same,glycan array binding signal (z-score),[25],2.01
same,glycan array binding signal (z-score),[26],0.193
same,glycan array binding signal (z-score),[27],0.739
